Test results as given in PubChem BioAssay (NCATS).
Several values for one entry are separate records, joined by “and”; a condition that tells them apart may be missing. Equal values may be shown once. Results filed as inconclusive are left out. A call without a number means that no potency is given here. Activity calls are given as the source filed them. Calls follow the shape of the dose curve; as a rule, active = well fitted curve in the direction sought with a large enough effect; inconclusive = small, poorly fitted or top-dose-only effect, or another doubt; inactive = no such curve, though single readings can be large; an effect the other way counts as inactive or inconclusive.

Assays:
[1] = target: Voltage-gated inwardly rectifying potassium channel KCNH2 (Homo sapiens) (UniProt Q12809); assay: qHTS Assay for Small Molecule Inhibitors of the Human hERG Channel Activity (AID 588834);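 also: lower thallium flux fluorescence means stronger hERG block; nearly all actives have a fitted effect of over 50% in size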; also: potency is read from the fitted curve at half-maximal effect
Chain of Voltage-gated inwardly rectifying potassium channel KCNH2 (Homo sapiens) (Q12809 whole entry, looked up): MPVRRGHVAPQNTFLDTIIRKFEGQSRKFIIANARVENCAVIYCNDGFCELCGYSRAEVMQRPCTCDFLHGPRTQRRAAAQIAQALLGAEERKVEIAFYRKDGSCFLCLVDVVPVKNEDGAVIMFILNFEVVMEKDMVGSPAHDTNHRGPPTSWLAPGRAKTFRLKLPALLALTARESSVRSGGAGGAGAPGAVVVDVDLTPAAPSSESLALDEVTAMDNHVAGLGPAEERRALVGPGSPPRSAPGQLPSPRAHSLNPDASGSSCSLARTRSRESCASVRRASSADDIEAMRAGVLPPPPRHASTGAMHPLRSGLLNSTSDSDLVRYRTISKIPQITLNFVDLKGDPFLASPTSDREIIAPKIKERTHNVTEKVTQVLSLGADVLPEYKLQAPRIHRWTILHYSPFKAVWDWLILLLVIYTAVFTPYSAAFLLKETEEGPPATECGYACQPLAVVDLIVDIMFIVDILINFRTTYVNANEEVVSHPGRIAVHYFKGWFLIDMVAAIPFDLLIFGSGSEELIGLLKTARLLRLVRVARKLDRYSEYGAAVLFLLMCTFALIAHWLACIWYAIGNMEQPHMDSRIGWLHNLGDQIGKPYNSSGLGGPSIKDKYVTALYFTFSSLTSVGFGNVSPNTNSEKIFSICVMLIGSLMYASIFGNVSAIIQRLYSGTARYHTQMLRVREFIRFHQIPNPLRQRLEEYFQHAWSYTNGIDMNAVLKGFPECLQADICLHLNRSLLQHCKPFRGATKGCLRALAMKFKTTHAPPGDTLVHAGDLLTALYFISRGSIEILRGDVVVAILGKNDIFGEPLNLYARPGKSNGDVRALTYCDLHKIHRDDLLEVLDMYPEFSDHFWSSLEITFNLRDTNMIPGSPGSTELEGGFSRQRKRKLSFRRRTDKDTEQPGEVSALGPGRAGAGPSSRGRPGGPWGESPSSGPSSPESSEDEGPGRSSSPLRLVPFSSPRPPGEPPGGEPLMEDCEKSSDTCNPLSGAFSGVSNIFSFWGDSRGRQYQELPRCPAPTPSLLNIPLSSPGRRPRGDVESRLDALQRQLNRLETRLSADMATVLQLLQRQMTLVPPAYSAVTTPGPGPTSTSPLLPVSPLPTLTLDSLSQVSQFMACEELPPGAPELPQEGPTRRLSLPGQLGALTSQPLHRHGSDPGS
How it was run: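 In hERG-transduced U2OS cells, dye-loaded for 1 hr at room temperature in dark, test compounds incubated 10 min at 37 °C before thallium stimulation. AC50 values derived by Hill modelling of concentration-response.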

[2] = target: Luciferin 4-monooxygenase (Photinus pyralis) (UniProt P08659); assay: Biochemical firefly luciferase enzyme assay for NPC (AID 624030); also: nearly all actives have a fitted effect of over 70% in size; also: potency is read from the fitted curve at half-maximal effect
Chain of Luciferin 4-monooxygenase (Photinus pyralis) (P08659 whole entry, looked up): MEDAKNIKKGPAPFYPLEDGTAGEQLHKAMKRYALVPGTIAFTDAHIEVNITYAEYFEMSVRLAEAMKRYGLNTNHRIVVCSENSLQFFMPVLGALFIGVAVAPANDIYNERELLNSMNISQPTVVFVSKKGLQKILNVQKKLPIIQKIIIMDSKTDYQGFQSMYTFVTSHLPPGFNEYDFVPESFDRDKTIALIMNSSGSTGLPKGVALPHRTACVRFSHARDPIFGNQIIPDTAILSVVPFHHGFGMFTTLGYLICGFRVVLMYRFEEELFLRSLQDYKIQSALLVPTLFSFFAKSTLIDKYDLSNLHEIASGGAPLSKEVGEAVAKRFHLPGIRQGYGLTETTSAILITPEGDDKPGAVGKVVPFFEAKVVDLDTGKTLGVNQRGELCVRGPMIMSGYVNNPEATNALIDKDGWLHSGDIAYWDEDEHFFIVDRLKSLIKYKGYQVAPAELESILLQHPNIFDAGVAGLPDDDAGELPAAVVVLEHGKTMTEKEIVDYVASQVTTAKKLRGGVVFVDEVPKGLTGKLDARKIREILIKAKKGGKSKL
How it was run: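 Purified P. pyralis luciferase at 10 nM in 50 mM Tris Acetate (final), luminescence read within 5 minutes of enzyme addition to compounds. Activity normalised to PTC124 versus DMSO; concentration-response curves classed by r2, magnitude and activity.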

[3] = S16 Schwann cell viability assay (CellTiter-Glo assay) (AID 624031);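 also: cellular ATP luminescence as a viability measure; series mostly up to about 58 µM; nearly all actives have a fitted effect of over 70% in size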
How it was run: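 CellTiter-Glo ATP luminescence counter-screen in untransfected S16 rat Schwann cells, 24h compound exposure at 37 degree Celsius after overnight seeding (500-750 cells/well); response scaled between cell-free wells and DMSO (0% activity), curves classed by r2 and magnitude.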

With `CC(C)[C@H](N)C(=O)OCCOCn1cnc2c(=O)[nH]c(N)nc21` the Potency [1] was “inactive” and the Potency [2] was “inactive”.
With `Nc1cccc2c1CN(C1CCC(=O)NC1=O)C2=O` (configuration not stated) the Potency [1] was “inactive”, the Potency [2] was “inactive” and the Potency [3] was “inactive”.
With `CN1C(C(=O)Nc2ccccn2)=C(O)c2sccc2S1(=O)=O` the Potency [1] was “inactive”, the Potency [2] was “inactive” and the Potency [3] was “inactive”.
In the case of `Cc1cc(=O)c2c(O)c3c(O)cc(=O)c4c3c3c(cc(O)c1c23)C(C)(C)C=4O`, the Potency [1] is reported as 3.98 µM (active) and the Potency [2] is reported as “inactive”.
In the case of `CCOC(=O)c1c(C)n(C)c2ccc(O)cc12`, the Potency [1] is reported as “inactive”, the Potency [2] is reported as “inactive” and the Potency [3] is reported as “inactive”.
In the case of `CNC[C@@H](O)[C@@H](O)[C@H](O)[C@H](O)CO`, the Potency [1] is reported as “inactive” and the Potency [2] is reported as “inactive”.
With `CC1Cc2ccccc2N1NC(=O)c1ccc(Cl)c(S(N)(=O)=O)c1` (configuration not stated) the Potency [1] was “inactive” and the Potency [2] was “inactive”.
For `O=c1oc2cc(O)ccc2s1`, the Potency [1] was “inactive” and the Potency [2] was “inactive”.
With `CCN(CCO)CCCC(C)Nc1ccnc2cc(Cl)ccc12` (configuration not stated) the Potency [1] was “inactive” and the Potency [2] was “inactive”.
In the case of `N=C(N)c1ccc2cc(OC(=O)c3ccc(N=C(N)N)cc3)ccc2c1`, the Potency [1] is reported as “inactive”, the Potency [2] is reported as “inactive” and the Potency [3] is reported as “inactive”.
In the case of `Cc1c(C(=O)NN2CCCCC2)nn(-c2ccc(Cl)cc2Cl)c1-c1ccc(Cl)cc1`, the Potency [1] is reported as 2.82 µM (active), the Potency [2] is reported as “inactive” and the Potency [3] is reported as “inactive”.
With `CC(C)c1ccc2oc3nc(N)c(C(=O)O)cc3c(=O)c2c1` the Potency [1] was “inactive” and the Potency [2] was 405 nM (active).
In the case of `Nc1ccn([C@@H]2O[C@H](CO)[C@@H](O)C2O)c(=O)n1` (some centres not stated), the Potency [1] is reported as “inactive” and the Potency [2] is reported as “inactive”.
For `CC(S)C(=O)NCC(=O)O` (configuration not stated), the Potency [1] was “inactive”, the Potency [2] was “inactive” and the Potency [3] was “inactive”.
In the case of `O=C(NCCO[N+](=O)[O-])c1cccnc1`, the Potency [1] is reported as “inactive”, the Potency [2] is reported as “inactive” and the Potency [3] is reported as “inactive”.
With `N=C(N=C(N)N)N1CCOCC1` the Potency [1] was “inactive” and the Potency [2] was “inactive”.
In the case of `CC(C)(S)[C@@H](N)C(=O)O`, the Potency [1] is reported as “inactive” and the Potency [2] is reported as “inactive”.
With `CCC[C@@H]1C[C@@H](C(=O)N[C@@H]([C@H]2O[C@H](SC)[C@H](O)[C@@H](O)[C@H]2O)[C@@H](C)O)N(C)C1` the Potency [1] was “inactive”, the Potency [2] was “inactive” and the Potency [3] was “inactive”.
For `Cc1ncc([N+](=O)[O-])n1CC(C)O` (configuration not stated), the Potency [1] was “inactive”, the Potency [2] was “inactive” and the Potency [3] was “inactive”.
For `CC(=O)Nc1ccc(O)cc1`, the Potency [1] was “inactive”, the Potency [2] was “inactive” and the Potency [3] was “inactive”.
For `CC1=C(C)C(=O)C(C(CCCCCC(=O)O)c2ccccc2)=C(C)C1=O` (configuration not stated), the Potency [1] was “inactive”, the Potency [2] was “inactive” and the Potency [3] was “inactive”.
For `Cc1cc2c(s1)Nc1ccccc1N=C2N1CCN(C)CC1`, the Potency [1] was “inactive”, the Potency [2] was “inactive” and the Potency [3] was “inactive”.
With `Cc1nc(Nc2ncc(C(=O)Nc3c(C)cccc3Cl)s2)cc(N2CCN(CCO)CC2)n1` the Potency [1] was “inactive” and the Potency [2] was “inactive”.
In the case of `C[C@H](Cn1cnc2c(N)ncnc21)OCP(=O)(O)O`, the Potency [1] is reported as “inactive”, the Potency [2] is reported as “inactive” and the Potency [3] is reported as “inactive”.
In the case of `COC(=O)C1=C(C)NC(C)=C(C(=O)OCCCN2CCC(c3ccccc3)(c3ccccc3)CC2)C1c1cccc([N+](=O)[O-])c1` (configuration not stated), the Potency [1] is reported as 2 µM (active) and the Potency [2] is reported as “inactive”.
With `Clc1ccc(C(Cn2ccnc2)OCc2ccsc2Cl)c(Cl)c1` (configuration not stated) the Potency [1] was 10 µM (active) and the Potency [2] was “inactive”.
In the case of `O=C(CS(=O)Cc1ccco1)NCC=CCOc1cc(CN2CCCCC2)ccn1` (configuration not stated), the Potency [1] is reported as “inactive”, the Potency [2] is reported as “inactive” and the Potency [3] is reported as “inactive”.
For `Nc1cc(C(Cl)=C(Cl)Cl)c(S(N)(=O)=O)cc1S(N)(=O)=O`, the Potency [1] was “inactive” and the Potency [2] was “inactive”.
